In PubChem BioAssay AID1445 (SRMLSC, 2008):
“And” between values parts separate entries of the source, which are not always exact repeats. Equal entries are not always repeated. Among all 220,000 compounds or so, about 910 (0.41%) were called active.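 Rule for the calls: active = primary inhibition above the hit cutoff, then over 50% inhibition at one or more dose response concentrations (cut at about 23% in these data, passing the limit was not always enough); inconclusive = conflicting primary data, or primary hits not chosen for dose response; inactive = low primary inhibition, or under 50% at every dose.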 The entries come from a sample that favours actives as a whole. Entries with a potency or affinity are not part of this list. More than one record can exist for a structure, and the calls need not agree.

Biological target: Aminopeptidase N (Plasmodium falciparum (isolate 3D7)) (UniProt O96935)
Sequence (O96935 whole entry, looked up): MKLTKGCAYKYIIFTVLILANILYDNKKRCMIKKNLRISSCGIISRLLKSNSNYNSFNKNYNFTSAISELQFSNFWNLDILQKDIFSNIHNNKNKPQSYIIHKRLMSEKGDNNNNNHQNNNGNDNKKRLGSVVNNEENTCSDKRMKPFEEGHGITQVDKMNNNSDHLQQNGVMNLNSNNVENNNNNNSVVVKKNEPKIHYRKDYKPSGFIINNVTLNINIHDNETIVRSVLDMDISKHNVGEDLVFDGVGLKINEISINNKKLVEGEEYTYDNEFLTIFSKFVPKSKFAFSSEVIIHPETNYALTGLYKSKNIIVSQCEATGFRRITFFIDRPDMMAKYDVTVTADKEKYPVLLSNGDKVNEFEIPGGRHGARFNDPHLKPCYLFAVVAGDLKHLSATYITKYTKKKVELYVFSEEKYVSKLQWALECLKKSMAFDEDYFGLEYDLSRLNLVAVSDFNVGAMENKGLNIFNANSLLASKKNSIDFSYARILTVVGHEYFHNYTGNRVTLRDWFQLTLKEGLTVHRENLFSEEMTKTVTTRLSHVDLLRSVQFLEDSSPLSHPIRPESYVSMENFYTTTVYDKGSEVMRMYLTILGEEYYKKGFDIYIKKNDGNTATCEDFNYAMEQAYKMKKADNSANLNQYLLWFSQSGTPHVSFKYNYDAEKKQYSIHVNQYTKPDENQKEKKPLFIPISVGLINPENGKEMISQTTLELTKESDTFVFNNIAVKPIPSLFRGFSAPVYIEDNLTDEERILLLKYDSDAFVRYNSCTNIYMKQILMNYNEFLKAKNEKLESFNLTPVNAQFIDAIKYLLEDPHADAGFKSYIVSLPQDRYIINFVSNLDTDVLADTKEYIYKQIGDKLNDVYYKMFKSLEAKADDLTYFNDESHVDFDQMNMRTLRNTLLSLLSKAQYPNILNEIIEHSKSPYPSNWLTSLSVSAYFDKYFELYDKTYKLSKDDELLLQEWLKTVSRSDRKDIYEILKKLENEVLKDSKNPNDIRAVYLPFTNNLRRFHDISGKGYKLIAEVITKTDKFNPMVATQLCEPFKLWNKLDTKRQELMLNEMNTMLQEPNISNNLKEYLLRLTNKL
Test: P. falciparum M1AAP inhibitors, biochemical, fluorogenic H-Leu-NHMec substrate, 1536-well (AID 1445);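 note: plate controls were DMSO full reaction for no effect and no enzyme background for full effect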
Settings: recombinant M1AAP, H-Leu-NHMec fluorogenic kinetic assay; at 30 µM, stronger effect = higher value unless noted

Structure (SMILES)	inhibition
O=C(O)c1cc(-c2ccco2)nc2ccc(Br)cc12	5.53% (inactive) and 27.5% (active)
COc1cccc(OC)c1C(=O)Nn1c(-c2cccc(C)c2)nc2ccccc2c1=O	6.13% (inactive)
Cc1cc(-c2nc3c4c5c(sc4[nH]c(=O)n3n2)CCC5)c(C)o1	27.1% (active)
CCOC(=O)C1(CCOc2ccccc2)CCN(Cc2cccc3nonc23)CC1	11.9% (inactive)
Cc1ccnc(NS(=O)(=O)c2cnc(Cl)c(Br)c2)c1	4.88% (inactive)
CC(C)OCCCNC(=O)c1ccc2c(=O)n(Cc3ccc4c(c3)OCO4)c(=S)[nH]c2c1	-0.14% (inactive)
CCOc1ccc(S(=O)(=O)N2CCOCC2)cc1[N+](=O)[O-]	1.27% (inactive)
CCc1ccc(NC(=O)CSc2nc3n[nH]c(C)c3c(=N)n2-c2cccc(OC)c2)cc1	3.02% (inactive)
Cc1ccccc1NC(=O)c1ccc(S(=O)(=O)N(C)C)cc1	0.67% (inactive)
CCCn1c(OC)nc2c1c(=O)n(C)c(=O)n2C	1.88% (inactive)
Cc1ccc(Cc2cc(C)n[nH]c2=O)cc1	9.53% (inactive)
CSC1=N/C(=C\c2ccc(Br)o2)C(=O)S1	1.89% (inactive)
Cc1[nH]nc2c1C(c1ccc(-c3ccc(Cl)cc3)o1)C(C#N)=C(N)O2 (stereo not drawn)	-0.1% (inactive)
C(=N\Nc1nc2ccccc2[nH]1)/c1ccncc1	5.02% (inactive)
Cc1cc(OCc2nn[nH]n2)c2c(C)c(CC(=O)O)c(=O)oc2c1	0.25% (inactive)
COC(=O)/C=C/c1ccsc1NC(C)=O	7.35% (inactive)
CNC(=O)c1ccc(-c2ccccc2)s1	1.69% (inactive)
O=C(CC1(c2ccc(Cl)cc2)C2CC3CC(C2)CC1C3)NCCO (stereo not drawn)	3.19% (inactive)
CCCOc1ccc(Cc2nc(N)nc(N)n2)cc1	-6.23% (inactive)
COc1cc(/C=C2\SC(=N)N(c3ccc4c(c3)OCO4)C2=O)cc(OC)c1O	5.15% (inactive)
O=C(NN1C(=O)/C(=C\c2ccc(O)c([N+](=O)[O-])c2)SC1=S)c1ccccc1Cl	19.8% (inactive)

Structure (SMILES)	inhibition
CC(C)Cn1c(SCC(=O)N2CCN(C(=O)c3ccco3)CC2)nc2ccccc2c1=O	7.56% (inactive)
CCOc1cc(C(=O)N(C)Cc2cc3ccccc3[nH]c2=O)cc(OCC)c1OCC	4.4% (inactive)
COC(=O)c1c(NC(NC(=O)c2ccccc2)(C(F)(F)F)C(F)(F)F)sc2c1CCN(C)C2	2.95% (inactive)
Cc1ccc2[nH]c(=O)c(CN(Cc3ccco3)S(=O)(=O)c3c(C)ccc4nsnc34)cc2c1	24.1% (active)
COc1ccc(-c2nc3n(n2)C(c2ccccc2Cl)C(C(N)=O)=C(C)N3)cc1 (stereo not drawn)	9.41% (inactive)
CC(C)(C)c1ccc(C(=O)/C=C2\NC(=O)CS2)cc1	7.72% (inactive)
COc1cc(NC(=O)CSc2nnnn2Cc2ccccc2)cc(OC)c1	-0.13% (inactive)
CCN1CCN(CC(=O)N/N=C/c2ccc(F)cc2F)CC1	15.6% (inactive)
O=C1NC(c2ccccc2)=C(c2ccccc2)C1=O	18.7% (inactive)
NC(=O)Cn1nc([N+](=O)[O-])nc1Oc1ccccc1C(=O)N1CCOCC1	3.73% (inactive)
COc1ccc(S(=O)(=O)Nc2cc(Cl)ccc2OC)cc1	4.45% (inactive)
Cc1nn(CCS(=O)(=O)c2ccc(Cl)cc2)c(C)c1Br	0.55% (inactive)
Cc1nnc2ccc(N3CCOCC3)nn12	0.92% (inactive)
N#C/C(=C\c1cn[nH]c1-c1ccccc1)C(=O)NC1CCCCCC1	9.74% (inactive)
Cc1cc(C)nc(NS(=O)(=O)c2cccs2)c1	-0.13% (inactive)
COc1ccc(C(=O)NNC(=O)CSc2nnc(C)n2C)cc1	1% (inactive)
CCOC(=O)C1=C(C)N=c2s/c(=C3\C(=O)Nc4ccccc43)c(=O)n2C1c1ccc2c(c1)OCO2 (stereo not drawn)	8.57% (inactive)
Cc1ccccc1C(=O)NC1CCN(CC(=O)Nc2ccc3c(c2)OCCO3)CC1	-1.09% (inactive)
Cc1ccc(C2C(=O)N(C3CCC(C)CC3)CC(=O)N2C2CC2)cc1 (stereo not drawn)	6.72% (inactive)
Cc1noc(NC(=O)c2cccc(C(F)(F)F)c2)c1Cl	1.44% (inactive)
N=c1c(C(=O)NCC2CCCO2)cc2c(=O)n3ccccc3nc2n1Cc1cccnc1 (stereo not drawn)	20% (inactive)

Structure (SMILES)	inhibition
CC(NC(=S)Nc1ccc(F)cc1)C(c1cccs1)N1CCOCC1 (stereo not drawn)	1.91% (inactive)
Cn1c(=O)n(-c2cccc(Cl)c2)c(=O)n1C	4.63% (inactive)
CC(C)CNS(=O)(=O)c1ccc(CCC(=O)Nc2ccc3c(c2)OCCO3)cc1	9.09% (inactive)
Cc1cc(C)nc(N/N=C/c2ccccc2OCc2ccc(Br)cc2)n1	1.44% (inactive)
CC1(C)CC(=O)C(C=NCCN2CCN(C(=O)c3ccc(Br)cc3)CC2)=C(O)C1	2.26% (inactive)
COc1ccc(/C=C/C(=O)Nc2sc(Cc3ccccc3)c(C)c2C(N)=O)cc1	10.2% (inactive)
CCOc1ccccc1-n1c(SCC(=O)N(C(C)C)C(C)C)nnc1-c1cccnc1	5.81% (inactive)
Cc1c(NC(=O)C(C)OC(=O)[C@@H](NC(=O)c2ccccc2)C(C)C)c(=O)n(-c2ccccc2)n1C (stereo partly drawn)	11.4% (inactive)
Cn1cc(-c2nnnn2-c2ccc(Cl)cc2)c(=O)c2ccccc21	-1.66% (inactive)
C/C(Cn1cnc([N+](=O)[O-])n1)=N\NC(=O)c1ccccc1	15.8% (inactive)
COc1ccc(NC(=O)C2C3C=CC(C3)C2C(=O)NCc2ccccn2)c(OC)c1 (stereo not drawn)	25.6% (active)
O=C(O)c1ccc(NS(=O)(=O)c2ccc3c(c2)OCCO3)cc1	7.45% (inactive)
CC1=CC(C)(C)NC(=S)N1c1ccccc1C	0.18% (inactive)
O=C(CN1CCC(NC(=O)c2ccccc2F)CC1)NCc1ccc(F)cc1	27.4% (active)
Cc1ccnc(NC(=O)CCCOc2ccc(Cl)cc2C)c1	-1.52% (inactive)
COc1cc(/C=C2\SC(=S)N(N(C)c3ccccc3)C2=O)ccc1O	3.49% (inactive)
COc1cc([N+](=O)[O-])ccc1NC(=O)CCCOc1ccc(C)cc1	17.4% (inactive)
COC(=O)C1=C(N)Oc2cc(C)n(C)c(=O)c2C1c1ccc(Cl)cc1 (stereo not drawn)	-1.12% (inactive)
CCN(C1CCCCC1)S(=O)(=O)c1ccc(S(=O)(=O)N2CCN(CCC#N)CC2)cc1	-1.62% (inactive)
CCOc1ccc(OCC)c(NC(=O)CN2CCC(NC(=O)c3cccc(F)c3)CC2)c1	8.37% (inactive)
CCOC(=O)NC(=O)/C(C#N)=N\Nc1cccc(Cl)c1	1.92% (inactive)
